Screens as filed in PubChem BioAssay.
Pf Dd2 inh = inhibitors of Plasmodium falciparum Dd2 growth; 94,000 compounds, 2.3% hits; activity change, % at 10 µM; P. falciparum Dd2 growth, SYBR Green, 72 h; hits give low values; in the data active = activity change below about -80%
C diff HTS = C. difficile growth inhibition | 86,000 compounds, 0.25% hits | Clostridium difficile clinical isolate growth, OD600, 24 h; hits give low values | growth activity, negative = inhibition, % at 16 µg/mL (by protocol);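 active = mean growth activity at or below -80% and every replicate also at or below -80%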
Of the large screens only hits and unclear results are named; the others gave an inactive call. In the library only some 2.3% were active in any assay of this set; here they are far more common.

Cc1noc(C)c1NC(=O)Nc1ccc2c(c1)C(=O)N([C@H](C)CO)C[C@@H](C)[C@@H](CN(C)CC1CCCCC1)O2	none
CCCNC(=O)N(C)C[C@@H]1Oc2ncc(-c3ccccc3F)cc2C(=O)N([C@H](C)CO)C[C@H]1C	none
C[C@@H]1CCCCO[C@H](CN(C)C(=O)Nc2ccc(F)cc2)[C@H](C)CN([C@H](C)CO)C(=O)c2cc(NC(=O)Cc3ccccc3)ccc2O1	Pf Dd2 inh -85
C[C@H]1CN([C@@H](C)CO)C(=O)c2cccc(NC(=O)CCCCCC(=O)Nc3ccccc3N)c2O[C@H]1CN(C)Cc1ccc(-c2ccccc2)cc1	Pf Dd2 inh -85
C[C@@H]1CN([C@@H](C)CO)C(=O)c2c(c3ccccc3n2C)-c2ccccc2CO[C@@H]1CN(C)C(=O)Nc1ccccc1	none (no result: C diff HTS)
C[C@H]1CN([C@@H](C)CO)C(=O)c2cc(NC(=O)CCN3CCOCC3)ccc2O[C@@H]1CN(C)Cc1ccc(C(=O)Nc2ccccc2N)cc1	none (no result: C diff HTS)
COc1ccc(S(=O)(=O)N(C)C[C@H]2Oc3ccc(NC(=O)NC(C)C)cc3C(=O)N([C@@H](C)CO)C[C@@H]2C)cc1	none
CO[C@H]1CN(C)C(=O)c2cc(NC(=O)NC3CCCC3)ccc2OC[C@H](C)NC[C@H]1C	none
C[C@H](CO)N1C[C@H](C)[C@H](CN(C)CC2CC2)OCCCC[C@H](C)Oc2ccc(NC(=O)Nc3ccc(F)cc3)cc2C1=O	none (no result: C diff HTS)
COc1ccc(NC(=O)N(C)C[C@@H]2OCCCC[C@@H](C)Oc3ccc(NC(=O)Cc4ccccc4)cc3C(=O)N([C@@H](C)CO)C[C@@H]2C)cc1	none
Cn1cnc(CCNC(=O)C[C@H]2CC[C@@H]3[C@H](COC[C@@H](O)CN3C(=O)C3CC3)O2)c1	none
C[C@@H]1CN([C@H](C)CO)C(=O)c2cc(NC(=O)CCCN(C)C)ccc2O[C@H]1CN(C)Cc1ccc2c(c1)OCO2	none
CO[C@H]1CC[C@H]2CCOc3ccc(C#N)cc3C(=O)N(C)C[C@H](OC)[C@H](C)C(=O)N(C)C[C@@H]1O2	none (no result: Pf Dd2 inh)
O=C(C[C@H]1CC[C@@H]2[C@H](COC[C@H](O)CN2Cc2cccc(Cl)c2)O1)N1CCCCC1	none
C[C@H](CO)N1C[C@H](C)[C@@H](CN(C)Cc2ccc(Cl)c(Cl)c2)OCCCC[C@H](C)Oc2ccc(NC(=O)CCC(F)(F)F)cc2C1=O	none
Cc1ccc(S(=O)(=O)N(C)C[C@@H]2Oc3ccc(NC(=O)CCCCCC(=O)Nc4ccccc4N)cc3CC(=O)N([C@@H](C)CO)C[C@@H]2C)cc1	Pf Dd2 inh -88
COc1ccc2c3c([nH]c2c1)[C@@H](CO)N(Cc1ccccc1F)CC31CCN(C(=O)C2CC2)CC1	Pf Dd2 inh -85
O=C(C[C@H]1C[C@H]2c3cc(NC(=O)c4cccnc4)ccc3O[C@H]2[C@H](CO)O1)NC1CCCCC1	none
C[C@@H]1CN([C@H](C)CO)C(=O)c2cccc(NS(=O)(=O)c3cccs3)c2O[C@H]1CN(C)Cc1ccc(C(=O)O)cc1	none (no result: C diff HTS)
COc1cccc(CN2C[C@@H]3N[C@H](C2)C3c2ccc(-c3ccc(C#N)cc3)cc2)c1 (stereo partly specified)	Pf Dd2 inh inconclusive
N#C[C@@H]1[C@H](c2ccccc2C2=CCCCC2)[C@@H](CO)N1C(=O)c1cccc(F)c1	Pf Dd2 inh -94
C[C@@H]1CN([C@@H](C)CO)C(=O)c2cccc(NS(=O)(=O)c3ccc(Cl)cc3)c2O[C@H]1CN(C)Cc1ccc(C(=O)Nc2ccccc2N)cc1	none
COc1cccc(C#Cc2ccc([C@@H]3[C@@H](C#N)N(C(=O)C4CCCCC4)[C@H]3CO)cc2)c1	Pf Dd2 inh -91
O=C(N[C@@H]1CC[C@H](CCn2cc(C3(O)CCCC3)nn2)O[C@H]1CO)C1CCC1	none
COc1ccc(C#Cc2ccc([C@H]3[C@H]4CN(C(=O)c5ccc(F)cc5)CC(=O)N4[C@H]3CO)cc2)cc1	Pf Dd2 inh -85
CCCC#Cc1ccc([C@@H]2[C@H](CO)N3C(=O)CN(C(=O)c4cccnc4)C[C@@H]23)cc1	none
C[C@H](NC(=O)C[C@H]1C[C@H]2c3cc(NC(=O)NC4CCCC4)ccc3O[C@H]2[C@@H](CO)O1)c1ccccc1	none (no result: C diff HTS)
C/C=C/c1ccc2c(c1)[C@H]1[C@H](CCN1S(=O)(=O)c1cccc(F)c1)[C@@H](CO)N2	Pf Dd2 inh -93
O=C(C1CCCCC1)N1CC(=O)N2[C@@H](CO)[C@H](c3ccc(-c4ccccc4F)cc3)[C@@H]2C1	none
C[C@@H]1CN([C@H](C)CO)C(=O)c2cc(C#Cc3cccc(F)c3)cnc2O[C@H]1CN(C)C(=O)c1ccccc1F	Pf Dd2 inh -85
C[C@@H]1CN([C@H](C)CO)C(=O)c2cc(NC(=O)Nc3cccc4ccccc34)ccc2O[C@@H](C)CCCCO[C@@H]1CN(C)S(=O)(=O)c1ccc(Cl)cc1	Pf Dd2 inh -85
COc1ccc(C#Cc2ccc3c(c2)[C@@H]2[C@@H](CCN2C(=O)C2CCC2)[C@@H](CO)N3)cc1	none
